The campaign covered roughly 5,500 compounds. About 2,000 (36%) were called active. Not shown: some 18% with an inconclusive outcome. Rule as the data show it: active = normalized growth mostly below about 0.91 (no sharp cut-off); inconclusive = no clear call, values can overlap the other calls; inactive = mostly above about 0.92. This is one part of the list.
Test: chemical genetic growth profiling, strain panel (AID 1159580);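 also: tested at 20 µM; growth read once vehicle control cultures reached saturation at 30 °C; 1 = growth at the plate median or of vehicle wells; lower values mean less growth of the strain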
Settings: S. cerevisiae deletion strains, growth OD

Measured: normalized growth

O=C(O)c1cc(=O)cc(C(=O)O)[nH]1
inactive: locus YAL040C, strain CLN3, active compounds read low 1.02 | locus YCL061C, strain MRC1 (second series), active compounds read low 1.01 | locus YER002W, strain NOP16, active compounds read low 1.04 | locus YMR263W, strain SAP30, active compounds read low 0.998 | locus YMR307W, strain GAS1, active compounds read low 1.01 | locus YNL175C, strain NOP13, active compounds read low 0.999 | locus YNL197C, strain WHI3, active compounds read low 1.03 | locus YNL224C, strain SQS1, active compounds read low 1.01 | locus YOR083W, strain WHI5 (second series), active compounds read low 1.02 | locus YPL055C, strain LGE1, active compounds read low 1.01

From PubChem BioAssay AID1159580 (chemical genetic matrix, 2015)
